Test results published in ChEMBL document CHEMBL3988442, “University of Dundee, Small-Polar-MMV Screening Library” (2021).
For some assays here: Entries with a potency or affinity are not part of this list.

Assays:
Parameters in all cases: scale not given: direction of the effect not stated beside the values
[1] = target: Protein translocase subunit SecA (Escherichia coli (strain K12)) (UniProt P10408); assay: Assay to Identify E. coli SecA ATPase Inhibitors; type: functional; conditions: 30 µM
[2] = target: T1, Ubiquitin-activating enzyme e1, putative (Leishmania donovani (strain BPK282A1)) (UniProt E9BSI1); assay: Leishmania donovani Ubiquitin Activating Enzyme (LdE1); type: functional; conditions: 30 µM
T1 sequence (whole entry): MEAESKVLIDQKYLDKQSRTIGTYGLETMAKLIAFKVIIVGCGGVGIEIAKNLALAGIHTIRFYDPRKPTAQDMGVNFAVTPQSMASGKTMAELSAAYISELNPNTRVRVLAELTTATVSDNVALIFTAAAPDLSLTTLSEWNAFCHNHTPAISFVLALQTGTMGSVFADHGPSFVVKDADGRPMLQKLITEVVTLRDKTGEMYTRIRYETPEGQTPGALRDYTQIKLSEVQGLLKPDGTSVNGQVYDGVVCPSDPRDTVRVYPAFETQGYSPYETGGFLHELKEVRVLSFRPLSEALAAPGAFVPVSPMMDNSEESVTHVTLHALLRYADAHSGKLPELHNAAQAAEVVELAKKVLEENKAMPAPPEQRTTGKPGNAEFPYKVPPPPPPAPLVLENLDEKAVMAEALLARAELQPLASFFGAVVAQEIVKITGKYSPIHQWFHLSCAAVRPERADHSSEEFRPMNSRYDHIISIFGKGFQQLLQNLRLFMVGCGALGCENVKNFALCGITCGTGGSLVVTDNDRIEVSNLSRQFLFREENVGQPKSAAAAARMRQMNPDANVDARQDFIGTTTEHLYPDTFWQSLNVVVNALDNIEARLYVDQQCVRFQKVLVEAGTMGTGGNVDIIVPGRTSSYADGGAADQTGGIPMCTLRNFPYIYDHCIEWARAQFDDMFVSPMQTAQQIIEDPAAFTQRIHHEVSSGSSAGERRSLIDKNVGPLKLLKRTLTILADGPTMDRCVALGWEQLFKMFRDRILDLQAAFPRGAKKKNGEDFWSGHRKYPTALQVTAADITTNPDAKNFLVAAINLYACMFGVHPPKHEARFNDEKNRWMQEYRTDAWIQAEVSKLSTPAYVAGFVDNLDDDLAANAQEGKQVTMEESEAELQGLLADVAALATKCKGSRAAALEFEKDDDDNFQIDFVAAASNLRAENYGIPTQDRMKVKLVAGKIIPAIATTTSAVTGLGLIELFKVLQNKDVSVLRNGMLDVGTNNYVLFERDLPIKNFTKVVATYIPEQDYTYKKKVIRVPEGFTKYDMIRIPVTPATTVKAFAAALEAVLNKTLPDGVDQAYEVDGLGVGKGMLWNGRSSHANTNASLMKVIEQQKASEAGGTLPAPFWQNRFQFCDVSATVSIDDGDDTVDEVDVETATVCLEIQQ

[3] = target: AMP-activated protein kinase, AMPK (Homo sapiens) (UniProt P54646+O43741+P54619+Q9UGJ0+Q9Y478+Q13131+Q9UGI9); assay: AMP-dependent Kinase enzyme assay. An in vitro enzyme assay that detects ADP turnover that is directly proportional to AMPK activity. This uses naive AMPK that is activated during the assay with MK-8722; type: functional; conditions: 30 µM
[4] = target: Sialic acid-binding Ig-like lectin 9 (Homo sapiens) (UniProt Q9Y336); assay: Hs-Siglec9 ALPHAscreen SOP 20170721; conditions: 10 µM
[5] = test system: Trypanosoma cruzi; assay: Trypanosoma cruzi phosphomannomutase and mannose-1-phosphate guanylyltransferase assay; type: functional; conditions: 10 µM
[6] = target: T2, Arginase-2, mitochondrial (Homo sapiens) (UniProt P78540); assay: in vitro enzyme assay to detect the production of urea directly proportional to the activity of Arginase II; type: functional; conditions: 33.3 µM; note: in the data most compounds retested in dose-response had high values
T2 sequence (whole entry): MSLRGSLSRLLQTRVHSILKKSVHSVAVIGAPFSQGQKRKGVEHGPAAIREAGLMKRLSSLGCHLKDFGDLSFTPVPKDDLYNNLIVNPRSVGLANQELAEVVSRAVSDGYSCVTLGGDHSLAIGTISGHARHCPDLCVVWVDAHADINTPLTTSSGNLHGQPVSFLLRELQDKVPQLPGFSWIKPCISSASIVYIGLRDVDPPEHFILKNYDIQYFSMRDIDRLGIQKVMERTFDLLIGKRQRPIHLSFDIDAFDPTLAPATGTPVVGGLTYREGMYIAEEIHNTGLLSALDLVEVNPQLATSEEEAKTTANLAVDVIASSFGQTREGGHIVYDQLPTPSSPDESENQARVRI

[7] = target: T3, Proteasome subunit beta (Trypanosoma cruzi) (UniProt O96673); assay: Trypanosoma cruzi proteasome chymotrypsin-like activity (TcProtChymo) assay.; note: in the data most compounds retested in dose-response had high values; type: functional; conditions: 9.37 µM
T3 sequence (whole entry): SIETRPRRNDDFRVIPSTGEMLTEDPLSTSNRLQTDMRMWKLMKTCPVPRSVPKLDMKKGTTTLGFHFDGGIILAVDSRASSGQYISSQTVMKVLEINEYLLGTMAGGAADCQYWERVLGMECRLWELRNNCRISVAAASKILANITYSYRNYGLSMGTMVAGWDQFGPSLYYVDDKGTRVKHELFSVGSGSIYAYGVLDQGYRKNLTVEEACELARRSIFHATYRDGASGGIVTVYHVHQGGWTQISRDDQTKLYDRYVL

[8] = species on record: Homo sapiens; assay: To identify inhibition of the IFN signalling (Jak-Stat) pathway via expression of an eGFP reporter gene under the control of an IFN-stimulated response element (ISRE) containing MxA promoter.; type: functional; conditions: 30 µM
[9] = target: T4, Tyrosyl-tRNA synthetase, putative (Trypanosoma cruzi (strain CL Brener)) (UniProt Q4DSP6); assay: Trypanosoma cruzi tyrosyl tRNA synthetase (TcYRS) _High Tyrosine SOP; type: functional; conditions: 30 µM; note: in the data most compounds retested in dose-response had high values
T4 sequence (whole entry): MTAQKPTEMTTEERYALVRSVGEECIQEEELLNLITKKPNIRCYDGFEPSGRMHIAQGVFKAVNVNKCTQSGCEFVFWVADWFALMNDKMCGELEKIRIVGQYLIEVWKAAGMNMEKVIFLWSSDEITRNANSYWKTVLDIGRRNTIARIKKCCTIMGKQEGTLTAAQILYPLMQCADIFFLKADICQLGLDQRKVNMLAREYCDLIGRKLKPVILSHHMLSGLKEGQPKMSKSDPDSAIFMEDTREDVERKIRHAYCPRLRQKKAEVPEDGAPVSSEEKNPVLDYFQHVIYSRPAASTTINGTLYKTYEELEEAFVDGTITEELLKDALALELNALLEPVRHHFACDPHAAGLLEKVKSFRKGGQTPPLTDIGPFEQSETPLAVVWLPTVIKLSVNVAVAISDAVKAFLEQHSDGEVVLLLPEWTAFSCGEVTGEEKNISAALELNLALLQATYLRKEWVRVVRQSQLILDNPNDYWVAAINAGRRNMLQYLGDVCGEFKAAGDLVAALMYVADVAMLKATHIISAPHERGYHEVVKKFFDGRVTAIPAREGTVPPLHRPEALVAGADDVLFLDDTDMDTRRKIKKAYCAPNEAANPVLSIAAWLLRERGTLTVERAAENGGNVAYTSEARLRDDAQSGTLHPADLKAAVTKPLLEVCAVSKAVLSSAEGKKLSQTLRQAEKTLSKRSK

[10] = target: T4, Tyrosyl-tRNA synthetase, putative (Trypanosoma cruzi (strain CL Brener)); assay: Trypanosoma cruzi tyrosyl tRNA synthetase (TcYRS) SOP; type: functional; conditions: 30 µM
[11] = target: Chromo domain-containing protein 1 (Saccharomyces cerevisiae (strain ATCC 204508 / S288c) (Baker's yeast)) (UniProt P32657); assay: ScCHD-1 Enzyme Inhibition Assay; type: functional; conditions: 30 µM; note: in the data most compounds retested in dose-response had high values
Sequence of Chromo domain-containing protein 1 (Saccharomyces cerevisiae (strain ATCC 204508 / S288c) (Baker's yeast)) (P32657 whole entry, the tested form may be a part): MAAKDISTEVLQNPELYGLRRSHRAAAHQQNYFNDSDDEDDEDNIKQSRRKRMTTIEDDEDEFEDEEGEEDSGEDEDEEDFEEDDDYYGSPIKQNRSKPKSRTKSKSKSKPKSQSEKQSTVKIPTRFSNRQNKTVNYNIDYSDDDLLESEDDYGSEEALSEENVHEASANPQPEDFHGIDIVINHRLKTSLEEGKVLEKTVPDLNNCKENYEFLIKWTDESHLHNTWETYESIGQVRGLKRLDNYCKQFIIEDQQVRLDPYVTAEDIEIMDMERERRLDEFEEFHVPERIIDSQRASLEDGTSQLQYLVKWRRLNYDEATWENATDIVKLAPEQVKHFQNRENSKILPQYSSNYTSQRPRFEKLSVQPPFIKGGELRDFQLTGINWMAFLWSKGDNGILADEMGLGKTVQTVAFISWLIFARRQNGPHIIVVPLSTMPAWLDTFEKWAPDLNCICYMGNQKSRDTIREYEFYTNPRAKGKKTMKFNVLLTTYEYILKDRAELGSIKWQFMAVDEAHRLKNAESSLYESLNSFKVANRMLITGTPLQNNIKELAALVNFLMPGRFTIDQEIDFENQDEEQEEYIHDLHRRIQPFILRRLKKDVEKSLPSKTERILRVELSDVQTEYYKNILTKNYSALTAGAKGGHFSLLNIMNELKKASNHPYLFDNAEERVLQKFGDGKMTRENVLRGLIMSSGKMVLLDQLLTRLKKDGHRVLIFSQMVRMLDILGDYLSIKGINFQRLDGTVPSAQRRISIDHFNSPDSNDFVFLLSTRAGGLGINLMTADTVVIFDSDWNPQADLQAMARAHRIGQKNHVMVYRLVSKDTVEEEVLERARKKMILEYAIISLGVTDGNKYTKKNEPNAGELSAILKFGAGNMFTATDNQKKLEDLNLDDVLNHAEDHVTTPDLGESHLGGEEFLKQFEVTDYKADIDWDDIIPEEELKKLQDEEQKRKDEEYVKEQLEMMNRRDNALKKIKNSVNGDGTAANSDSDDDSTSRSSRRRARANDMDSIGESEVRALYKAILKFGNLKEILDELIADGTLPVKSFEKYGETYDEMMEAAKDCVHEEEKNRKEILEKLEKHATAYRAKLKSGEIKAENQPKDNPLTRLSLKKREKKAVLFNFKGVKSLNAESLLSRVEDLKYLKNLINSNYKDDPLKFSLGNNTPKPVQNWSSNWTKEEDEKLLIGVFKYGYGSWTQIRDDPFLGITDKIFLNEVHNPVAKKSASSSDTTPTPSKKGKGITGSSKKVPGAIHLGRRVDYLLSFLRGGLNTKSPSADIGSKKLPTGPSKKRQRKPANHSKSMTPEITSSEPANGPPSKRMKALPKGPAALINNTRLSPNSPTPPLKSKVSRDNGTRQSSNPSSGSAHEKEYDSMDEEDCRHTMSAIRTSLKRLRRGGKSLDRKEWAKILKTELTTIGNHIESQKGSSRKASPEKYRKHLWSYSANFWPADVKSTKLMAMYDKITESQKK

Sequence of Sialic acid-binding Ig-like lectin 9 (Homo sapiens) (Q9Y336 whole entry): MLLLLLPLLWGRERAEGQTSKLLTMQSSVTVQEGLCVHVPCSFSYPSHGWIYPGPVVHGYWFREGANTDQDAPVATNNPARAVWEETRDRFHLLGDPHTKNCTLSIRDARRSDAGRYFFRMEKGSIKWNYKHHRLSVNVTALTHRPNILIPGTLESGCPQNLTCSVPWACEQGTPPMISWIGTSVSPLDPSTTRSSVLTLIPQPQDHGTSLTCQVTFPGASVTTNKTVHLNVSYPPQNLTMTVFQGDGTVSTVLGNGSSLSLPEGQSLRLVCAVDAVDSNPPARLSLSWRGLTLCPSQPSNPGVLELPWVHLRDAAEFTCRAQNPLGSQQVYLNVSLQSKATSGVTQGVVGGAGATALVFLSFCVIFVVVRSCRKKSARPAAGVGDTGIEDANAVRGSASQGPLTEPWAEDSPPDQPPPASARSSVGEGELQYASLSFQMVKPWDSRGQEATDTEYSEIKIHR
Sequence of Protein translocase subunit SecA (Escherichia coli (strain K12)) (P10408 whole entry): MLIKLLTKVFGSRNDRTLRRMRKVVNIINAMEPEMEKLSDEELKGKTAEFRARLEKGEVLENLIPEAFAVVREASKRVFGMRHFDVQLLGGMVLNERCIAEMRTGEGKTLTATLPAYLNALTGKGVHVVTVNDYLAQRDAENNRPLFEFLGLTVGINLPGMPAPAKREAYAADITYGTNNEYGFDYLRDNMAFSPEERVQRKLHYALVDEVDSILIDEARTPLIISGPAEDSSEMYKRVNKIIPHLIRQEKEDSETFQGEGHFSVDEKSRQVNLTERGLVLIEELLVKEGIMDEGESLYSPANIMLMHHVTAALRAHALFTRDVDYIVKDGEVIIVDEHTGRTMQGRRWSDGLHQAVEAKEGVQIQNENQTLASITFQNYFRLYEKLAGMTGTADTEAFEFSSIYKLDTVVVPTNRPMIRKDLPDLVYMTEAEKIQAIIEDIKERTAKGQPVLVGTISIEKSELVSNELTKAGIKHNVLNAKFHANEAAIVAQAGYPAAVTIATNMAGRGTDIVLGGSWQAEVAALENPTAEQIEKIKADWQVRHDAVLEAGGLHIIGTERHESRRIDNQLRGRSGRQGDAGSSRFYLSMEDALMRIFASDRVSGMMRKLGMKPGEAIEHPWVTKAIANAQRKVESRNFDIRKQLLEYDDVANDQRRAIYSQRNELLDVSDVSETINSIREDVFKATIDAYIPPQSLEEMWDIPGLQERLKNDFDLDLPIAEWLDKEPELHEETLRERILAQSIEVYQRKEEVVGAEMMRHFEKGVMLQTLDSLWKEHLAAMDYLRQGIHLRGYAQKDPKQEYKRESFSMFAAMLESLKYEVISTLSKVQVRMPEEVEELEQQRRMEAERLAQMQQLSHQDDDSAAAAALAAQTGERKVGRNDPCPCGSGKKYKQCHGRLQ

SMILES	Percent Effect [1] [%]	Percent Effect [2] [%]	Percent Effect [3] [%]	Percent Effect [4] [%]	Percent Effect [5] [%]	Percent Effect [6] [%]	Percent Effect [7] [%]	Percent Effect [8] [%]	Percent Effect [9] [%]	Percent Effect [10] [%]	Percent Effect [11] [%]
CCN(CCNC(=O)c1ccccc1Br)C1CC1	-1.99	-6.33	-0.476	-1.28	-0.923	7.53	10.3	5.43	1.04	-10.1	-18
CCOC(CC)C(=O)NCCC(=O)N1CCN(c2ccccn2)CC1 (stereo unspecified)	-3.95	2.63	4.4	4.32	3.99	-8.28	6.23	-5.03	2.13	5.2	0.201
CC(C)c1cc(NC(=O)CN2CCCC2Cn2cccn2)on1 (stereo unspecified)	-5.87	5.26	-3.45	-1.04	-1.59	3.24	-0.761	15.3	7.39	6.17	9.14
Cc1nccn1CC1CCCN1CCCc1nc(-c2cccs2)no1 (stereo unspecified)	-0.0404	21.6	-8.26	-4.35	-2.92	-11.6	13.3	36.5	3.45	13.6	2.34
CC(C(=O)NCCOc1ccc2c(c1)OCO2)n1cncn1 (stereo unspecified)	-1.18	20.2	-6.18	-3.69	-2.17	6.08	11.6	-12.4	6.4	13.9	-2.77
CN(Cc1cccc(F)c1)C1CCN(CCc2ccccn2)CC1	-3.25	21.6	-5.03	-1.38	-0.65	-1.29	9.34	20.8	3.96	13.4	-4.09
Cc1nc(C2CCCN(C(=O)C(C)(C)n3cc(Cl)cn3)C2)no1 (stereo unspecified)	-1.25	3.8	-0.545	3.13	2.77	3.23	0.343	-9.61	6.25	7.59	-13.7
COc1ccsc1C(=O)N1CCCC(n2nc(C)nc2C)C1 (stereo unspecified)	0.303	0	-4.74	-3.48	-6.89	2.66	-1.72	6.32	6.4	3.8	1.65
N#CC(Sc1nnnn1C1CCOCC1)C1CCCCC1 (stereo unspecified)	-4.28	2.67	0.0297	9.31	-5.55	0.521	7.32	-0.799	3.83	6.17	-4.6
CN(Cc1ccco1)Cc1ccccc1CNC(=O)c1cc[nH]n1	-2.78	0	-0.254	5.67	-6.56	0.952	15.2	18.9	1.59	4.88	-4.37
CC(C)c1ncncc1C(=O)N1CCCN(Cc2cccs2)CC1	-1.81	16.2	-2.92	-2.71	8.08	-6.47	6.46	5.27	6.93	18.3	-5.18
CN(C)c1cc(C(=O)NCCc2nnc(-c3ccco3)[nH]2)ccn1	-2.63	2.63	0.765	-1.33	-2.63	-4.73	5.46	0.0854	4.25	10.4	-3.29
O=C(Cc1cccs1)NC1CCN(c2cccc(F)c2)CC1	-3.15	16.4	6.31	18.6	2.74	7.27	9.05	-1.55	5.38	15	1.6
CC(c1nc(C2CC2)no1)N1CCN(c2ccc(C#N)cn2)CC1 (stereo unspecified)	0.926	2.63	8.14	5.94	-4.58	-4.73	13.7	10.8	2.13	7.79	-2.39
CCN1CC2(CC1=O)CN(C(C)=O)CCN(C(=O)c1ccco1)C2 (stereo unspecified)	-1.61	5.48	-6.62	5.12	-0.595	-4.79	5.05	4.81	1.04	3.7	-1.88
CS(=O)(=O)c1ccc(CNC(=O)N2CCC(c3ccccc3)CC2)cc1	-1.75	7.59	0.598	-2.13	-5.76	3.42	5	8.31	-3.45	1.27	-6.29
